# Measured values taken from PubChem BioAssay (NCATS).
# Values without a mark were called inactive. The rule behind the calls is not given here.
# System: HIV-1 nucleocapsid protein NCp7 (binding to TG oligonucleotide)
# Assay: HIV Nucleocapsid (AID 346);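 note: potency is for inhibitors that block NC binding and lower polarization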
# Details: HIV-1 NC / fluorescein-TGTGTGTG probe, fluorescence polarization
# How it was run: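 HIV-1 NC (100 nM) binding to fluorescein-labelled ssDNA TG4xF (10 nM) in Hepes pH 7.5, 250mM NaCl, 1uM ZnCl2, TCEP and 2-mercaptoethanol; compounds pin-transferred, 1 hr room temperature, fluorescence polarization read on CCD imager.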
# Potency is the fitted concentration of half-maximal effect.
row,Structure (SMILES),Potency [µM]
1,CN1CCN(c2ncc3nc(-c4cn(C)c5ccccc45)c(=O)n(CCc4ccccc4)c3n2)CC1,> 4
2,N#Cc1cccc(-c2cc(NCc3cccs3)ncn2)c1,> 20
3,COc1cccc(Cn2c(=O)c(C)nc3cnc(Nc4cccc(OC)c4)nc32)c1,> 20
4,COc1ccccc1-c1cc(NCc2cnc(C)cn2)ncn1,> 20
5,Cc1nc2cnc(N3CCOCC3)nc2n(C[C@H]2CCCO2)c1=O,> 20
6,COc1ccccc1-c1ccc2ncnc(NC3CCNCC3)c2c1,> 20
7,COc1ccccc1-c1cc(NCc2cccnc2)ncn1,> 20
8,CN(C)Cc1ccccc1-c1nc(N2CCOCC2)c2ccccc2n1,> 20
9,Clc1ccccc1-c1nccc(-n2ccnc2)n1,> 20
10,O=S(=O)(c1ccccc1)N1CCC2(CCN(C(c3ccccc3)c3ccccc3)CC2)CC1,> 20
11,COc1ccc(C(=O)N2CCC3(CC2)CCN(C(c2ccccc2)c2ccccc2)CC3)cc1,> 20
12,O=C(c1cccc(F)c1)N1CCC2(CCCN(Cc3ccncc3)C2)CC1,> 20
13,COC(=O)N1CCC2(CCCN(Cc3nccs3)C2)CC1,> 20
14,CCNc1ncc2ncc(=O)n(C3CC3)c2n1,> 20
15,COc1ccc(C(=O)N2CCC3(CCN(C)CC3)CC2)cc1,> 20
16,Cc1noc(C)c1-c1nc(Nc2ccccc2)c2ccccc2n1,> 20
